Assay outcomes from PubChem.
DT40 TDP1 no CPT = qHTS for Inhibitors of human tyrosyl-DNA phosphodiesterase 1 (TDP1): qHTS in cells in absence of CPT. DT40 Tdp1-/- hTDP1 cells, no CPT, ATP luminescence, 48 h. Potency, µM (titrated, usually from 46.2 µM), hits mostly inhibitors. actives 15% (n = 420,000). AID 686978, 2013; note: nearly all actives have a fitted effect of over 55% in size
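A cellular qHTS used chicken DT40 cells lacking endogenous Tdp1 but carrying stably transfected human TDP1. Compounds were applied without camptothecin, and cell growth kinetics were judged by ATP-dependent luminescence after ≥48 hr.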
HT1080 IDH1KD tx = kills HT-1080 cells with IDH1 knockdown. HT-1080 IDH1 knockdown viability, ATP luminescence, 48 h. Potency, µM (series often up to 46.1 µM), actives largely listed as cytotoxic. actives 2% (n = 360,000)
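Assay cells: HT-1080 with IDH1 knockdown, 750 per well, RPMI/5% FBS. Exposure: 48 h at 37 °C following 2 h pre-incubation. Read: CellTiter-Glo luminescence; fitted concentration-response, curve class assigned.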
HT1080NT lethal = kills 2HG-producing HT-1080-NT fibrosarcoma cells; Potency, µM (doses to about 46.1 µM), most hits filed as cytotoxic; HT-1080-NT fibrosarcoma viability, CellTiter-Glo ATP luminescence, 48 h; actives 1.6% (n = 360,000); AID 686970;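 note: NT is the 2HG producing partner of a matched IDH1 knockdown line; nearly all actives have a fitted effect of over 55% in size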
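A 48-hour cytotoxicity screen used HT-1080-NT cells plated 2 hours before compound delivery. ATP-based CellTiter-Glo luminescence measured viability, normalized to DMSO and no-cell controls.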
DT40 TDP1 CPT = DT40-hTDP1 cell growth loss with CPT; chicken DT40 Tdp1-/-;hTDP1 cells + 20 nM CPT, ATP luminescence, 48 h; Potency, µM (top dose mostly 46.2 µM), usual class: inhibitors; actives 12% (n = 420,000); AID 686979; note: nearly all actives have a fitted effect of over 55% in size
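Cell growth measured by CellTiter-Glo luminescence after a minimum 48 h, 37 C compound exposure with 20 nM CPT in Tdp1-knockout DT40 cells stably expressing hTDP1, seeded 400/well; qHTS titration format.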
IL1B secr inh = inhibitors of inflammasome signaling (IL-1 beta secretion); THP-1 LPS/ATP IL-1B secretion, AlphaLISA, 16 h; active compounds read low; AID 743279; activity change, % at 57.5 µM; actives 4.7% (n = 360,000); in the data active = activity change below about -50%; inconclusive = mostly about -30% to -49%
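THP-1 cells pretreated 1 hr with compounds (up to 57.5 uM final), then stimulated with LPS (250 ng/mL final) plus ATP (1.25 mM final); secreted IL-1B measured by AlphaLISA after 16 hr, decreased signal indicating inhibition.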
ELG1 repair inh = inhibitors of ELG1-dependent DNA repair in HEK293T cells | AID 504467 | actives 2.3% (n = 330,000) | HEK293T ELG1-luciferase reporter, luminescence, 16 h; DNA damage induced by 5-fluorouridine | Potency, µM (top dose mostly 46.1 µM), hits mostly inhibitors; note: nearly all actives have a fitted effect of over 55% in size
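Luminescence from the luciferase reporter, measured 30 min after ONE-Glo reagent at room temperature, was the read-out. Beforehand, 2,000 cells per well were exposed for 16 hr at 37 °C to 5-fluorouridine together with compound or vehicle.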
A number is an active result; [ ] = another dose, or the depositor's remark. Sampled rows, rich in hits. Any-hit rate of the full collection: about 19%. Unless noted, calls come from the whole dose curve; as a rule, active = well fitted curve in the direction sought with a large enough effect; inconclusive = small, poorly fitted or top-dose-only effect, or another doubt; inactive = no such curve, though single readings can be large; an effect the other way counts as inactive or inconclusive.

For Cc1ccc(S(=O)(=O)NCc2ccc(C(=O)N3CCN(c4ccccc4)CC3)cc2)cc1 the results were DT40 TDP1 no CPT inconclusive, HT1080 IDH1KD tx inconclusive, HT1080NT lethal inactive, DT40 TDP1 CPT inconclusive, IL1B secr inh inactive and ELG1 repair inh inactive.
`COc1ccccc1OCCSc1nc2ccccc2n1CC(=O)N1CCOCC1` gave DT40 TDP1 no CPT inconclusive and DT40 TDP1 CPT inactive.
For COc1ccc(NC(=O)COC(=O)c2cc(OC)c(OC)c(OC)c2)c([N+](=O)[O-])c1 the results were DT40 TDP1 no CPT inactive, HT1080 IDH1KD tx inactive, HT1080NT lethal inactive, DT40 TDP1 CPT inactive, IL1B secr inh inactive and ELG1 repair inh inactive.
For COc1ccc(-c2ccc(CCC(=O)O)n2-c2ccccc2OC)cc1 the results were DT40 TDP1 no CPT 23.1µM, HT1080 IDH1KD tx 16.4µM, HT1080NT lethal 18.4µM, DT40 TDP1 CPT inconclusive, IL1B secr inh inactive and ELG1 repair inh inactive.
For COC(=O)c1cc(NC(=O)Cn2c(=O)oc3ccccc32)cc(C(=O)OC)c1 the results were DT40 TDP1 no CPT inactive, HT1080 IDH1KD tx inactive, HT1080NT lethal inactive, DT40 TDP1 CPT inactive, IL1B secr inh inactive and ELG1 repair inh inactive.
For CC(=O)c1ccc(N2CCN(C(=O)c3ccc(Cn4c(=O)[nH]c5ccccc5c4=O)cc3)CC2)cc1 the results were DT40 TDP1 no CPT 16µM and DT40 TDP1 CPT 10µM.
Screening CN1CCN(C(=O)c2ccc(CNS(=O)(=O)c3cccc(Cl)c3)cc2)CC1 returned DT40 TDP1 no CPT inactive, HT1080 IDH1KD tx inactive, HT1080NT lethal inactive, DT40 TDP1 CPT inactive, IL1B secr inh inactive and ELG1 repair inh inactive.
For O=C(COC(=O)C1CCCCC1)Nc1cccc(Br)c1 the results were DT40 TDP1 no CPT inactive, HT1080 IDH1KD tx inactive, HT1080NT lethal inactive, DT40 TDP1 CPT inactive, IL1B secr inh inactive and ELG1 repair inh inactive.
For COc1cc(N(C(=O)Cc2cccs2)C(C(=O)NC2CCCCC2)c2ccc(C)cc2)ccc1-n1cnnn1 (stereo not drawn) the results were DT40 TDP1 no CPT 13µM, HT1080 IDH1KD tx inactive, HT1080NT lethal inactive, DT40 TDP1 CPT 21µM, IL1B secr inh inactive and ELG1 repair inh inactive.
For O=C(O)c1cccc(Nc2ccc([N+](=O)[O-])cn2)c1 the results were DT40 TDP1 no CPT inactive, HT1080 IDH1KD tx inactive, HT1080NT lethal inactive, DT40 TDP1 CPT inactive, IL1B secr inh inactive and ELG1 repair inh inactive.
`CCC(=O)N1CCc2cc(-c3csc(NC(=O)c4ccco4)n3)ccc21` gave DT40 TDP1 no CPT 13µM, HT1080 IDH1KD tx inactive, HT1080NT lethal inconclusive, DT40 TDP1 CPT inconclusive, IL1B secr inh inactive and ELG1 repair inh inconclusive.
For CCOc1ccc(NC(=O)N(Cc2c[nH]c3ccccc23)C2CCCCCC2)cc1 the results were DT40 TDP1 no CPT inconclusive and DT40 TDP1 CPT 9.2µM.
`Cc1ccc(C(=O)N2CCC(Cc3ccccc3)CC2)cc1S(=O)(=O)N1CCOCC1` gave DT40 TDP1 no CPT 9.2µM, HT1080 IDH1KD tx inactive, HT1080NT lethal inactive, DT40 TDP1 CPT inconclusive, IL1B secr inh inactive and ELG1 repair inh inconclusive.
For CC(/C=N/NC(=O)c1n[nH]c2c1CCC2)=C\c1ccccc1 the results were DT40 TDP1 no CPT 1.3µM, HT1080 IDH1KD tx 0.37µM, HT1080NT lethal 0.18µM, DT40 TDP1 CPT 1.2µM, IL1B secr inh inactive and ELG1 repair inh inconclusive.
Screening Cn1c2ccccc2c2c(C(=O)N3CCN(c4ccc(F)cc4)CC3)cn(C3CCCCC3)c(=O)c21 returned DT40 TDP1 no CPT 18µM and DT40 TDP1 CPT 16µM.
Screening Clc1ccc2[nH]c3c(c2c1)CCc1cn[nH]c1-3 returned DT40 TDP1 no CPT 18µM, HT1080 IDH1KD tx inconclusive, HT1080NT lethal inconclusive, DT40 TDP1 CPT inconclusive, IL1B secr inh inactive and ELG1 repair inh inconclusive.
Screening O=c1c2ccccc2sn1-c1ccccc1 returned DT40 TDP1 no CPT 2.9µM, HT1080 IDH1KD tx 16µM, HT1080NT lethal inconclusive, DT40 TDP1 CPT 2.6µM, IL1B secr inh -101 and ELG1 repair inh inconclusive.
Screening CC(C)NC(=O)C1Cc2c(-c3ccc4c(c3)OCO4)ccnc2O1 (stereo not drawn) returned DT40 TDP1 no CPT inconclusive, HT1080 IDH1KD tx inactive, HT1080NT lethal inactive, DT40 TDP1 CPT inconclusive and IL1B secr inh inactive.
For CC(=O)Nc1ccc(C(=O)N2CCCC(c3cc(C(=O)NCc4ccccc4)no3)C2)cc1 (stereo not drawn) the results were DT40 TDP1 no CPT inconclusive, HT1080 IDH1KD tx inactive, HT1080NT lethal inactive, DT40 TDP1 CPT inconclusive and IL1B secr inh inactive.
COc1ccc(N(Cc2cc3cc(OC)ccc3[nH]c2=O)S(=O)(=O)c2ccc(NC(C)=O)cc2)cc1 was read as DT40 TDP1 no CPT 8.2µM, DT40 TDP1 CPT 16µM, IL1B secr inh inactive and ELG1 repair inh inconclusive.
`O=[N+]([O-])c1ccc(-c2csc(N3CCCCCC3)n2)cc1` gave DT40 TDP1 no CPT inactive, HT1080 IDH1KD tx inactive, HT1080NT lethal inactive, DT40 TDP1 CPT inactive, IL1B secr inh inactive and ELG1 repair inh inconclusive.
`CC1CCc2c(sc(NC(=O)CSc3ncn[nH]3)c2C#N)C1` (stereo not drawn) gave DT40 TDP1 no CPT 23µM, HT1080 IDH1KD tx inconclusive, HT1080NT lethal inactive, DT40 TDP1 CPT inconclusive, IL1B secr inh inactive and ELG1 repair inh inactive.
COc1ccc(C=O)c(OCc2cn(CC(=O)c3ccc(O)cc3)nn2)c1 was read as DT40 TDP1 no CPT inactive, HT1080 IDH1KD tx inactive, HT1080NT lethal inactive, DT40 TDP1 CPT inactive and IL1B secr inh inactive.
`CCC(=O)Nc1ccc(N2CCN(C(=O)c3ccccc3C)CC2)cc1` gave DT40 TDP1 no CPT inactive, HT1080 IDH1KD tx inactive, HT1080NT lethal inactive, DT40 TDP1 CPT inactive, IL1B secr inh inactive and ELG1 repair inh inactive.
Cc1ccc(NC(=O)CCC(=O)NN=Cc2ccc(C)o2)c(C)c1 was read as DT40 TDP1 no CPT inactive, HT1080 IDH1KD tx inactive, HT1080NT lethal inactive, DT40 TDP1 CPT inactive and IL1B secr inh inactive.
COc1ccc(CNc2nc(-c3ccco3)nn2S(=O)(=O)c2ccc(Cl)cc2)cc1OC was read as DT40 TDP1 no CPT inactive and DT40 TDP1 CPT inactive.
CC(=O)c1c(CSc2ccccc2)oc2ccc(O)c(CN(C)C)c12 was read as DT40 TDP1 no CPT inconclusive, HT1080 IDH1KD tx inconclusive, HT1080NT lethal inconclusive, DT40 TDP1 CPT 23µM, IL1B secr inh -85 and ELG1 repair inh inactive.
